# Experimental data published in PubChem BioAssay.
# Calls of active or inactive are those of the source. Unless noted, no rule for the calls is given here.
# Key:
# [1] = A549 cell viability effects, profiling panel, calcein-AM fluorescence, 48 h, basal (AID 1162); details: higher = more signal; also: test concentration not given here
# [2] = adipocyte viability effects, profiling panel, cell-based, 3T3-L1 adipocytes, calcein-AM fluorescence, 48 h, basal (AID 1163); details: 3T3-L1 adipocytes viability, higher = more signal; also: test concentration not given here
# [3] = HepG2 cell viability effects, profiling panel, calcein-AM fluorescence, 48 h, basal (AID 1164); details: higher = more signal; also: test concentration not given here
# [4] = MM1S cell viability effects, profiling panel, calcein-AM fluorescence, 48 h, basal (AID 1165); details: higher = more signal;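 also: viability of MM1S multiple myeloma cells under basal unstimulated conditions; test concentration not given here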
# [5] = basal RPMI8226 viability, no added stimulus, profiling panel, cell-based, calcein-AM fluorescence, 48 h, PK04 Diversity Set (AID 1166); details: RPMI8226 myeloma viability, higher = more signal;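 also: cells grown under basal conditions without added stimulus; test concentration not given here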
# [6] = basal HepG2 mitochondrial membrane potential changes, profiling panel, cell-based, JC-1 fluorescence, 24 h, 100 nL compound (AID 1167); details: higher = more signal; also: test concentration not given here
# [7] = basal 3T3-L1 adipocyte mitochondrial potential changes, profiling panel, cell-based, JC-1 fluorescence, 3T3-L1 adipocytes, 24 h, 100 nL compound (AID 1168); details: JC-1 mitochondrial fluorescence, higher = more signal, called active from +8 up or from −8 down; also: test concentration not given here
# [8] = basal RPMI8226 mitochondrial membrane potential changes, profiling panel, cell-based, JC-1 fluorescence, 24 h, 100 nL compound (AID 1169); details: RPMI8226 myeloma, JC-1 mitochondrial potential fluorescence, higher = more signal; also: test concentration not given here
# [9] = basal MM1S mitochondrial membrane potential changes, profiling panel, cell-based, JC-1 fluorescence, 24 h, 100 nL compound (AID 1170); details: higher = more signal; also: test concentration not given here
# [10] = A549 lung cancer cell viability effects, profiling panel, resazurin fluorescence, 24 h, PK04 Diversity Set (AID 1171); details: higher = more signal, called active from +8 up or from −8 down; also: test concentration not given here
# [11] = HepG2 liver cancer cell viability effects, profiling panel, resazurin fluorescence, 24 h, PK04 Diversity Set (AID 1172); details: higher = more signal; also: test concentration not given here
# [12] = basal S. cerevisiae growth modulation, no modifier, primary screen, OD600, strain BY4716, 24 h, basal condition (AID 1173); details: OD600, 24 h, higher = more signal, called active from +8 up or from −8 down
# [13] = MM1S myeloma cell viability, profiling panel, resazurin fluorescence, basal, 24 h, PK04 Diversity Set (AID 1174); details: higher = more signal, called active from +8 up or from −8 down;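 also: MM1S multiple myeloma cell line; test concentration not given here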
# [14] = biological target: Dihydroorotate dehydrogenase (quinone), mitochondrial (Plasmodium falciparum (isolate 3D7)) (UniProt Q08210); assay: PfDHODH enzyme inhibitors, primary screen, biochemical, C-terminal His tag, absorbance 600 nm (AID 1175); details: DCIP absorbance 600 nm, higher = more signal, called active from +8 up or from −8 down;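 also: recombinant parasite enzyme with a five histidine tag at its C terminus; test concentration not given here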
# [15] = P. aeruginosa biofilm formation inhibitors, primary screen, strain PAO1, LB-PBS medium, absorbance 600 nm (AID 1176); also: test concentration not given here; details: P. aeruginosa PAO1 growth/biofilm, A600, 12 h; higher = more signal
# [16] = S. cerevisiae RM11-1a growth modifiers, primary screen, strain RM11-1a, OD600, basal, 24 h (AID 1177); details: OD600, 24 h, higher = more signal, called active from +8 up or from −8 down;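 also: cultures grown under basal conditions with no added stressor; test concentration not given here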
# [17] = E. coli acrAB mutant growth effects, primary screen, E. coli filamentation inducers, strain DRC39, OD650, 24 h (AID 1178); details: higher = more signal, called active from +8 up or from −8 down;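 also: growth measured as culture turbidity by optical density at 650 nm; test concentration not given here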
# [18] = E. coli acrAB mutant growth effects, primary screen, E. coli filamentation inducers, strain DRC39, OD650, 48 h (AID 1179);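 also: screen aims at cell division blockers that make cells filament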; details: E. coli DRC39 delta-acrAB growth, higher = more signal, called active from +8 up or from −8 down
# [19] = RPMI8226 myeloma cell viability, profiling panel, resazurin fluorescence, basal, 24 h, PK04 Diversity Set (AID 1180); details: higher = more signal;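 also: RPMI8826 multiple myeloma cell line at 5000 cells per well; test concentration not given here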
# [20] = biological target: E3 ubiquitin-protein ligase XIAP (Homo sapiens) (UniProt P98170); assay: XIAP binders, primary screen, biophysical, small-molecule microarray, fluorescence 635 nm (AID 1181); details: small-molecule microarray binding, higher = more signal;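 also: score merges 667 nm emission and signal to noise over triplicate slides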
# Chain of E3 ubiquitin-protein ligase XIAP (Homo sapiens) (P98170 whole entry, looked up): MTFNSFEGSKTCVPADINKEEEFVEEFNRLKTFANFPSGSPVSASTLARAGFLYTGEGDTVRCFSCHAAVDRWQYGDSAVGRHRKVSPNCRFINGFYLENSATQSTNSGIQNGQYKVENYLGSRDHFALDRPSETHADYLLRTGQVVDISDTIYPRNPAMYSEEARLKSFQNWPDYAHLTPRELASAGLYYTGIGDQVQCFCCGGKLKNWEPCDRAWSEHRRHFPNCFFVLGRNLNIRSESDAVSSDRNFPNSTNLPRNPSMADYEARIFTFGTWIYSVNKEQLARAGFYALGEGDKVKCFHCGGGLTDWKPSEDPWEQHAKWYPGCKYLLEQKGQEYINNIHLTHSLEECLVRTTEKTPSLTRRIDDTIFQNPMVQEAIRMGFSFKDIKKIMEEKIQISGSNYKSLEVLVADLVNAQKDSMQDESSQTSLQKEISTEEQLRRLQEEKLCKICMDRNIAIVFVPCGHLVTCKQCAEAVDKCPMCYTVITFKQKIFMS
# Chain of Dihydroorotate dehydrogenase (quinone), mitochondrial (Plasmodium falciparum (isolate 3D7)) (Q08210 whole entry, looked up): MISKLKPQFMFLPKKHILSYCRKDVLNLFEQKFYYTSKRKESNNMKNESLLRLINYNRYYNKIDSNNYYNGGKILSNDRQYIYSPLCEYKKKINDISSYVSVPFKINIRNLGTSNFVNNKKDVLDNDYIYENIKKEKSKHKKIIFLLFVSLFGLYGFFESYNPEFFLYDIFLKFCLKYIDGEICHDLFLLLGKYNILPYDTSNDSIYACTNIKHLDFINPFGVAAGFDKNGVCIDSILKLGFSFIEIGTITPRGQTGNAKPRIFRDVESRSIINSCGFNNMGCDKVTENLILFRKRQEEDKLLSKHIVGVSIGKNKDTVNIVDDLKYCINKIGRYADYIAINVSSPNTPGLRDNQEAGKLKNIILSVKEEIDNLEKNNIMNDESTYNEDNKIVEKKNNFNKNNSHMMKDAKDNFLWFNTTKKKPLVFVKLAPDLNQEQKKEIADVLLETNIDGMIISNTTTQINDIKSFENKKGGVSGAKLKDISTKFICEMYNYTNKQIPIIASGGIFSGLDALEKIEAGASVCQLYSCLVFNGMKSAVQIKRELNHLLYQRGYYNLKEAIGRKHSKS
SMILES,z-score [1],z-score [2],z-score [3],z-score [4],z-score [5],z-score [6],z-score [7],z-score [8],z-score [9],z-score [10],z-score [11],z-score [12],z-score [13],composite z-score [14],z-score [15],z-score [16],z-score [17],z-score [18],z-score [19],composite z-score [20]
CCCCC(=C=CC[C@H](O)c1ccc(OCCO)cc1)C[C@H](O)COCc1ccccc1,0.218,0.516,0.528,-3.3,-0.565,-0.399,-0.379 (inactive),-0.0821,-0.244,0.449 (inactive),-0.0002,-1.36 (inactive),0.0233 (inactive),-0.624 (inactive),0.0964 (inactive),0.556 (inactive),1.05 (inactive),0.529 (inactive),0.676,0.0122
CC(C)CNC(=O)[C@@]1(c2ccc([N+](=O)[O-])cc2)CC(=O)N(C2CCCCC2)[C@@H]1c1ccc(CO)cc1,-0.0452,0.389,-0.004,-0.41,0.542,0.634,-0.6 (inactive),-0.426,0.771,0.436 (inactive),0.0751,-1.68 (inactive),1.17 (inactive),-0.0682 (inactive),-0.301 (inactive),-0.377 (inactive),0.637 (inactive),0.0367 (inactive),1.12,0.14
COc1ccc([Si](C)(C)[C@H]2[C@H](CCO)O[C@@]3(C(=O)N(Cc4ccccc4)c4ccc(N5C(=O)c6ccccc6Oc6ccccc65)cc43)[C@@H]2C)cc1,-1.01,0.271,-3.26,-1.7,-3.51,0.0091,-0.404 (inactive),-0.896,-1.53,-2.28 (inactive),-1.6,1.09 (inactive),-4.24 (inactive),0.906 (inactive),2.38 (inactive),3.48 (inactive),0.0105 (inactive),-0.615 (inactive),-3.34,-0.172
COCCOC(=O)N1C(=O)[C@@]2(c3cc(C#CCC(C(=O)OC)C(=O)OC)ccc31)[C@H](c1ccc(O)cc1)N1[C@H](c3ccccc3)[C@H](c3ccccc3)OC(=O)[C@H]1[C@@H]2C(=O)NC[C@H](O)c1ccccc1,-0.61,0.0453,-0.0754,-1.92,-4.3,-0.689,-1.16 (inactive),-1.08,-0.91,0.691 (inactive),1.78,-0.149 (inactive),0.6 (inactive),0.407 (inactive),-0.489 (inactive),0.592 (inactive),0.416 (inactive),-0.228 (inactive),-2.51,-0.187
O=c1cccc(-c2ccc(F)cc2)o1,-0.562,0.616,-0.606,-0.0871,-0.913,0.0366,0.5 (inactive),0.036,-0.0644,-0.0964 (inactive),0.0278,-0.576 (inactive),0.306 (inactive),-0.555 (inactive),-0.088 (inactive),0.18 (inactive),-0.561 (inactive),-0.165 (inactive),-0.739,-0.167
C=CCOC(=O)[C@H]1[C@@H]2C(=O)O[C@@H](c3ccccc3)[C@@H](c3ccccc3)N2[C@@H](c2ccc(OCCOC(=O)[C@H]3C[C@H]4C(=O)N[C@@H](CCCCNC(C)=O)C(=O)N4[C@H]3c3cccc(OCCO)c3)cc2)[C@]12C(=O)Nc1ccc(I)cc12,0.0973,1.5,-0.621,0.035,-0.665,-1.91,0.622 (inactive),-0.676,-0.519,-0.342 (inactive),-0.821,1.2 (inactive),-0.682 (inactive),1.34 (inactive),2.63 (inactive),1.59 (inactive),-0.817 (inactive),-1.2 (inactive),-0.538,-0.0228
CCOC(=O)C1=C[C@@H](C(C)(C)C)N(S(=O)(=O)c2ccc(C)cc2)[C@H]1c1ccccc1,-1.42,-0.396,-2.27,-2.95,-3.35,3.49,-0.243 (inactive),-0.966,-0.75,1.62 (inactive),-0.159,1.53 (inactive),-0.562 (inactive),-0.294 (inactive),0.0083 (inactive),1.59 (inactive),0.128 (inactive),-0.0515 (inactive),-1.11,-0.162
NC(=O)[C@@H]1[C@H]2C(=O)O[C@H](c3ccccc3)[C@H](c3ccccc3)N2[C@H](c2ccc(OCCO)cc2)[C@@]12C(=O)Nc1ccc(C#CCCO)cc12,-0.0173,-0.387,1.17,-0.929,0.698,-0.704,-0.391 (inactive),-0.323,-0.939,-0.65 (inactive),-0.632,-0.349 (inactive),-0.729 (inactive),-1.26 (inactive),1.42 (inactive),1.27 (inactive),0.544 (inactive),0.721 (inactive),-0.83,0.216
COc1ccc([Si](C)(C)[C@H]2[C@H](CC(=O)N3Cc4ccccc4C[C@H]3CO)O[C@@]3(C(=O)N(Cc4ccc(N5C(=O)c6cccc7cccc5c67)cc4)c4ccccc43)[C@@H]2C)cc1,-0.0678,0.314,0.898,-0.769,-0.874,2.5,-0.178 (inactive),-1.22,-0.862,0.0918 (inactive),0.716,0.21 (inactive),-2 (inactive),-0.934 (inactive),1.13 (inactive),1.77 (inactive),0.929 (inactive),0.472 (inactive),-0.737,-0.063
